Measurements reported in PubChem BioAssay.

assay: 384-well plate pilot, post-Golgi transport modulator project, inhibition of yeast transport mutant growth (AID 636); settings: absorbance 615 nm, about 18 h, active compounds read high; in the data active means inhibition above about 31%; inactive means the rest

inhibition, inactive:
CCOc1ccc(OCc2ccc(C(=O)Nc3cccc(C)n3)o2)cc1 -1.58%
CCOC(=O)N1CCC(NC(=O)CSCc2nc(-c3cccc(OC)c3)oc2C)CC1 -2%
Cn1c(=O)cc(OCC(=O)N2CCN(c3cccc(C(F)(F)F)c3)CC2)c2ccccc21 -6.27%
CCCCOc1ccc(CSc2n[nH]c(C)n2)cc1 -1.22%
CS(=O)(=O)N(CC(=O)NCc1ccccn1)c1ccc2c(c1)OCCO2 -6.93%
CCOC(=O)CSc1nnc([C@H](C)NC(=O)OC(C)(C)C)o1 -5.58%
CCSc1nnc2c(n1)OC=Nc1ccc(Br)cc1-2 -0.66%
COc1ccccc1Nc1nc2ccccc2[nH]1 -9.07%
Cc1oc(-c2ccccc2Cl)nc1CSCC(=O)N1CCCC1 -0.93%
CNC(=O)Nc1cccc(C(F)(F)F)c1 -4.08%
CCOC(=O)N1CCN(c2c(NCCN(C)Cc3ccccc3)c(=O)c2=O)CC1 0.27%
CCOc1ncccc1C(=O)OCC(=O)N1CC(=O)Nc2ccccc21 -0.78%
Cn1c(=O)c2c(-c3ccccc3)n(CCCN3CCOCC3)cc2n(C)c1=O 2.21%
COc1cccc(NC(=O)N2CCN(c3cccc(C)c3C)CC2)c1 1.82%
CCCCC(=O)NCCNc1nc2c(c(=O)n(C)c(=O)n2C)n1Cc1ccccc1 -5.68%
COc1ccc(S(=O)(=O)Nc2ccc(S(=O)(=O)N3CCCCC3)cc2)cc1OC 0.13%
COc1ccc(CN2CC(C(=O)NCc3ccccn3)CC2=O)cc1 (stereo not given) -5%
CC(C)(C)NC(=O)Cn1nnc(-c2cccs2)n1 -3.87%
COCCn1nnnc1CN(Cc1cccnc1)Cc1cc2cc(OC)ccc2[nH]c1=O -7.07%
CC(C)=CC/C=C1\CCC(C(=O)O)C(C(=O)O)C1 (stereo not given) -6.13%
CCOC(=O)C1=C(C)NC(SC(C)=O)=NC1c1ccc(OC(C)=O)c(OC)c1 (stereo not given) -6.84%
O=C(Nc1cccc(F)c1)c1cccc(S(=O)(=O)N2CCOCC2)c1 -6.71%
CCCn1c(SCC(=O)N2CCCc3ccccc32)nnc1-c1ccccn1 -4.67%
Cc1ccccc1N(C)S(=O)(=O)c1ccc2[nH]cc(C(=O)NCC3CCCO3)c(=O)c2c1 (stereo not given) -4.61%
Cc1cccc(C(OC(=O)c2ccco2)C(=O)NCc2ccccc2)n1 (stereo not given) -2.03%
Nn1c(SCC(=O)Nc2ccc(F)cc2)nnc1-c1cccnc1 -0.26%
CCOC(=O)c1c(NC(=O)c2nn(CC)cc2Br)c(C#N)cn1-c1ccccc1 -4.61%
CCCCOC(=O)CN1C(=O)c2ccc(C(=O)OCCCC)cc2C1=O -2.97%
O=C(COc1ccc(Cl)cc1)Nc1nc(-c2cccs2)cs1 3.55%
O=C(CSc1ncn[nH]1)c1ccco1 -1.56%
CC(=O)Nc1c(O)nc(SCC(=O)Nc2nnc(CC(C)C)s2)[nH]c1=O 3.2%
COC(=O)C(C)NC(=O)C12CC3CC(CC(C3)C1)C2 (stereo not given) -1.54%
CCOc1cc(C2C(C#N)=C(N)OC(C)=C2C(C)=O)cc(Br)c1O (stereo not given) -5.95%
COC(=O)c1cc(Br)c(=O)n(Cc2cccnc2)c1 -3.95%
COc1cc(NS(=O)(=O)c2ccc(Br)s2)cc(OC)c1 -6.53%
Cc1ccccc1N(CC(=O)NCC1CCCO1)C(=O)C1(C)CC(=O)N=C2C=CC=CN21 (stereo not given) -1.05%
CSc1ccc(S(=O)(=O)Nc2cccc(F)c2)cc1 -5.26%
CCC(C)(C)n1nnnc1C(c1ccncc1)N1CCN(c2cccc(OC)c2)CC1 (stereo not given) -2.67%
CCn1c(=O)c(C(=O)Nc2cccnc2)c(O)c2ccccc21 -0.93%
CCOCCCNC(=O)CCNS(=O)(=O)c1ccc(C)cc1 -3.03%
